Several values for one entry are separate records, joined by “and”; a condition that tells them apart may be missing. Equal entries are not always repeated. Results filed as inconclusive are left out. A number with no mark means an inactive call. Activity calls are given as the source filed them. The call rests on the fitted dose curve; in most records, active means well fitted cell-killing curve with a large enough effect in the repeat runs; inconclusive means weak or mixed curves, or effect the other way; inactive means no such curve, though single readings can be large or run the other way. Positions of bridges follow the written chain, without caps; N, C: chain ends. Non-standard residues stand in square brackets, D forms with d. Residues, ends and D or L forms follow the SMILES beside them. ξ: configuration not given here. *: point of attachment. d(aThr) = C[C@@H](O)[C@@H](N)C(=O)O; ξThr(3R) = C[C@@H](O)C(N)C(=O)O; X3 = CC[C@@H](C)CCCCC(=O)*; X2 = CC[C@H](C)CCCCC(=O)*; dDab = NCC[C@@H](N)C(=O)O; Dab = NCC[C@H](N)C(=O)O

These results are taken from PubChem BioAssay (Tox21).
On the % scale 0 is the no-effect control and ±100 the full control effect; potency means the concentration at half of the fitted maximal effect.

The assay can be described thus: qHTS assay to identify small molecule antagonists of the thyroid receptor (TR) signaling pathway - cell viability counter screen (AID 743064). Further: nearly all actives have a fitted effect of over 50% in size. As to conditions: GH3.TRE-Luc viability, CellTiter-Fluor, 24 h; series mostly up to 70.3 µM; activity change, negative = cytotoxic: at the top concentration. The text has this: National Center for Advancing Translational Sciences [NCATS]
NIH Chemical Genomics Center [NCGC]
U.S. Environmental Protection Agency [EPA]
National Institutes of Environmental Health Sciences [NIEHS]
National Toxicology Program [NTP]
U.S. Food and Drug Administration [FDA]
Thyroid receptor (TR), a nuclear hormone receptor, plays an important role in development, proliferation, differentiation, metabolism, brain function, and cardiovascular system. […] To profile the Tox21 10K compound library in TR signaling, a cell-based GH3-TRE-Luc assay (GH3.TRE-Luc cell line, developed by the laboratory of Dr. Albertinka J. Murk, Wageningen University) was used to measure the inhibition of TR. GH3 (rat pituitary tumor) cells stably expressing a TR activity sensor consisting of two TR response elements and a luciferase reporter gene. The cytotoxicity of the Tox21 compound library against the GH3.TRE-Luc cell line was tested in parallel by measuring the cell viability using CellTiter-Fluor assay (Promega, Madison, WI) in the same wells.
Tox21 Assay Protocol Summary:
GH3.TRE-Luc cells were dispensed at 1500 cells/4 uL/well into 1536-well white solid bottom plates using a Multidrop Combi dispenser (Thermo Fisher Scientific Inc., Waltham, MA). After the assay plates were incubated at 37 C for 4 hours, 23 nL of library compound or DMSO controls was transferred to the assay plates by a pintool station (Kalypsys, San Diego, CA), followed by addition of 1 ul of T3 (1 nM, final concentration in the wells) to stimulate TR transactivation. The assay plates were incubated at 37 C for 23.5 h, and then 1 uL of CellTiter-Fluor reagent (Promega, Madision, WI) of measuring cytotoxicity was added to each well using a Bioraptr Flying Reagent Dispenser (FRD) workstation (Beckman Coulter, Indianapolis, IN, USA). The plates were incubated at 37C and 5% CO2 for additional 30 min, and fluorescence intensity was measured by a ViewLux plate reader (PerkinElmer, Shelton, CT).
As for `COc1cc2c(cc1OC)CC(=O)N(CCCN(C)C[C@H]1Cc3cc(OC)c(OC)cc31)CC2`, the “activity change, negative = cytotoxic” value is 25.5%.
The same measure, in the same setting: with `CCC[C@@H]1C[C@@H](C(=O)N[C@@H]([C@H]2O[C@H](SC)[C@H](O)[C@@H](O)[C@H]2O)[C@H](C)Cl)N(C)C1` the figure was 9.01%.
Same read-out and setting: with `O=C1c2ccccc2C(=O)C1c1ccc(Cl)cc1` the figure was -1.1%.
As to `CC[C@@H](C(=O)O)[C@@H]1O[C@@H]([C@@H](C)[C@H](O)[C@H](C)C(=O)[C@H](CC)[C@H]2O[C@]3(C=C[C@@H](O)[C@]4(CC[C@@](C)([C@H]5CC[C@](O)(CC)[C@H](C)O5)O4)O3)[C@H](C)C[C@@H]2C)[C@@H](C)C[C@@H]1C`, the Potency was 0.15 µM (active).
On to `C=C[C@]1(C)C[C@@H](OC(=O)CO)[C@]2(C)[C@H](C)CC[C@]3(CCC(=O)[C@H]32)[C@@H](C)[C@@H]1O`, for which the “activity change, negative = cytotoxic” value is 3.45%.
On to `CCC(=O)c1ccc2c(c1)N(CCCN1CCN(CCO)CC1)c1ccccc1S2`, for which the Potency is 10.6 µM (active).
Regarding `O=[N+]([O-])c1c(Cl)cccc1-c1c[nH]cc1Cl`, the Potency was 29.8 µM (active).
Still for that read-out and setting: then `CN1[C@@H]2CC[C@H]1CC(OC(c1ccccc1)c1ccccc1)C2` (stereo not given in full), with 16.8 µM (active) and 26.6 µM (active); and `CNCC(O)c1ccc(OC(=O)C(C)(C)C)c(OC(=O)C(C)(C)C)c1` (stereo not given), with 12.7 µM (active).
`CC[C@@H](C)CCCCC(=O)N[C@H](CCN)C(=O)N[C@@H](C(=O)N[C@H](CCN)C(=O)N[C@@H]1CCNC(=O)C([C@@H](C)O)NC(=O)[C@@H](CCN)NC(=O)[C@@H](CCN)NC(=O)[C@@H](CC(C)C)NC(=O)[C@@H](Cc2ccccc2)NC(=O)[C@@H](CCN)NC1=O)[C@@H](C)O` (stereo partly drawn) (X3-[dDab][d(aThr)][dDab][dDab][dDab][dF][dL][dDab][dDab][ξThr(3R)]; lactam 4-C): the “activity change, negative = cytotoxic” value is 17.1%.
The same measure, in the same setting: with `CC(C)(C)NCC(O)CSc1nc(-c2ccc(C(N)=O)s2)cs1` (stereo not given) the figure was 17.9%; with `COc1c(O[C@@H]2O[C@H](CO)[C@@H](O)[C@H](O)[C@H]2O)cc2c(c1OC)-c1ccc(SC)c(=O)cc1[C@@H](NC(C)=O)CC2`, 6.43% [at 32.5 µM]; with `CC[C@H](C)CCCCC(=O)N[C@@H](CCN)C(=O)N[C@H](C(=O)N[C@@H](CCN)C(=O)N[C@H]1CCNC(=O)[C@H]([C@@H](C)O)NC(=O)[C@H](CCN)NC(=O)[C@H](CCN)NC(=O)[C@H](CC(C)C)NC(=O)[C@@H](CC(C)C)NC(=O)[C@H](CCN)NC1=O)[C@@H](C)O` (X2-[Dab]T[Dab][Dab][Dab][dL]L[Dab][Dab]T; lactam 4-C), 0.573%.
For the compound `O=C(O)CCC/C=C\C[C@@H]1[C@@H](/C=C/[C@@H](O)COc2cccc(C(F)(F)F)c2)[C@H](O)C[C@@H]1O`, the “activity change, negative = cytotoxic” value is 12.6%.
Take `CC1=C(/C=C/C(C)=C/C=C/C(C)=C/C=C/C=C(C)/C=C/C=C(C)/C=C/C2=C(C)C[C@@H](O)CC2(C)C)C(C)(C)C[C@H](O)C1`: the Potency is 29.8 µM (active).
Still for that read-out and setting: with `CNC(=O)[C@H](Cc1c[nH]c2ccccc12)NC(=O)[C@@H](CC(=O)NO)CC(C)C` the figure was 1.68 µM (active).
`C[N@+]12CCCC[C@@H]1CCC(=C(c1cccs1)c1cccs1)C2`: the “activity change, negative = cytotoxic” value is 24.7%.
Regarding `CCCC1([C@H](O)C/C=C/[C@H]2[C@H](O)CC(=O)[C@@H]2CCCCCCC(=O)OC)CCC1`, the Potency was 29.8 µM (active).
As to `CC(/C=C/C=C(\C)C(=O)O[C@@H]1O[C@H](CO[C@@H]2O[C@H](CO)[C@@H](O)[C@H](O)[C@H]2O)[C@@H](O)[C@H](O)[C@H]1O)=C\C=C\C=C(C)\C=C\C=C(/C)C(=O)O[C@@H]1O[C@H](CO[C@@H]2O[C@H](CO)[C@@H](O)[C@H](O)[C@H]2O)[C@@H](O)[C@H](O)[C@H]1O`, the “activity change, negative = cytotoxic” value was -18.8%.
Still for that read-out and setting: then `O=c1oc2cc(O)ccc2s1`, with 2.02%; and `C[C@@H]1C[C@H]2C3C[C@H](F)C4=CC(=O)C=CC4(C)[C@@]3(F)[C@@H](O)CC2(C)[C@@]1(O)C(=O)COC(=O)C(C)(C)C` (stereo not given in full), with -0.527%.
Consider `O=C(O[C@H]1CN2CCC1CC2)N1CCc2ccccc2[C@@H]1c1ccccc1`, for which the Potency is 23.7 µM (active).
Turning to `CCC(Cc1c(I)cc(I)c(O)c1I)C(=O)O` (stereo not given), the “activity change, negative = cytotoxic” value is 17.5%.
As for `CS(=O)(=O)c1ccc(C2=C(c3ccccc3)C(=O)OC2)cc1`, the “activity change, negative = cytotoxic” value was 2.97%.
Still for that read-out and setting: with `CC(=O)N[C@@H](CC(=O)N[C@@H](CCC(=O)O)C(=O)O)C(=O)O` the figure was 28.7%.
For `Cc1ccc(C2(O)CCN(CCCC(=O)c3ccc(F)cc3)CC2)cc1`, the Potency is 13.3 µM (active).
Consider `CCCC1C(=O)N2C(N(C)C)=Nc3ccc(C)cc3N2C1=O` (stereo not given), for which the “activity change, negative = cytotoxic” value was 9.65% [at 32.5 µM].
For the compound `COc1cc([C@@H]2c3cc4c(cc3C(O[C@@H]3O[C@@H]5COC(c6cccs6)O[C@H]5[C@H](O)[C@H]3O)C3COC(=O)[C@@H]32)OCO4)cc(OC)c1O` (stereo not given in full), the Potency was 2.37 µM (active).
Regarding `O=C(O)[C@@H](O)[C@H](O)[C@H](O)[C@@H](O)C(=O)O` (tested in a mixture with another compound), the “activity change, negative = cytotoxic” value was -2.2%.
In the case of `OC[C@H]1O[C@@H](n2cnc3c2NC=NC[C@H]3O)C[C@@H]1O`, the “activity change, negative = cytotoxic” value is -1.05%.
On the same count and under the same terms, with `O=C(O)[C@H]1/C(=C/CO)O[C@@H]2CC(=O)N21` the figure was 6.97%.
Regarding `CN[C@H]1CCc2cc(OC)c(OC)c(OC)c2-c2ccc(OC)c(=O)cc21`, the Potency is 0.119 µM (active).
As for `O=C(O)CO.[NH2-].[NH2-].[Pt+2]`, the “activity change, negative = cytotoxic” value is 6.2%.
`C[C@H](N)C(=O)N[C@@H](C)P(=O)(O)O`: the “activity change, negative = cytotoxic” value is -2.45%.
The same measure, in the same setting: with `CS(=O)(=O)OCCCNCCCOS(C)(=O)=O` the figure was 22.6%.
Same read-out and setting: then `CC(C)CCCC(C)NC(C)C` (stereo not given), with 19.5%; and `CCCCCC(O)/C=C/C=O` (stereo not given), with 10.6%.
Consider `c1ccc2c(c1)Sc1ccccc1N2CCN1CCCC1`, for which the Potency is 11.9 µM (active).
On to `c1ccc2cc(C3=NCCN3)ccc2c1`, for which the “activity change, negative = cytotoxic” value was -17.7%.
The same measure, in the same setting: with `O=C(O)C1=C(CSc2nnnn2CS(=O)(=O)O)CS[C@@H]2[C@H](NC(=O)[C@H](O)c3ccccc3)C(=O)N12` the figure was 6.53%.
